From PubChem BioAssay AID1159580 (chemical genetic matrix, 2015)
About 2,000 (36%) of roughly 5,500 compounds were called active. Inconclusive results (about 18%) are left out. No stated cut-off is given here; in the data, active means normalized growth mostly below about 0.91 (no sharp cut-off); inconclusive means no clear call, values can overlap the other calls; inactive means mostly above about 0.92. The list shows a part of the results.

Test: chemical genetic growth profiling, strain panel (AID 1159580);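 further: tested at 20 µM; growth read once vehicle control cultures reached saturation at 30 °C; 1 = growth at the plate median or of vehicle wells; lower values mean less growth of the strain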
Details: growth OD

Measured: normalized growth

COc1c(O)cc2c(c1O)[C@H]1O[C@H](CO)[C@@H](O)[C@H](O)[C@@H]1OC2=O
inactive: S. cerevisiae deletion strains, locus YKL009W, strain mrt4, hits give low values 1.01 | S. cerevisiae deletion strains, locus YKL068W, hits give low values 1.01 | S. cerevisiae deletion strains, locus YKL085W, strain MDH1 (second series), hits give low values 1 | S. cerevisiae deletion strains, locus YKL085W, strain MDH1, hits give low values 1 | S. cerevisiae deletion strains, locus YKL160W, strain elf1, hits give low values 1.03 | S. cerevisiae deletion strains, locus YKL190W, strain CNB1, hits give low values 0.975 | S. cerevisiae deletion strains, locus YKR001C, strain vps1, hits give low values 1.01 | S. cerevisiae deletion strains, locus YKR026C, strain gcn3, hits give low values 1.01 | S. cerevisiae deletion strains, locus YKR091W, strain srl3, hits give low values 1.02 | S. cerevisiae deletion strains, locus YLL001W, strain dnm1, hits give low values 1.03 | S. cerevisiae deletion strains, locus YLL026W, hits give low values 1.01 | S. cerevisiae deletion strains, locus YLL041C, strain sdh2, hits give low values 1.02 | S. cerevisiae deletion strains, locus YLR027C, strain aat2, hits give low values 1.02 | S. cerevisiae deletion strains, locus YLR039C, strain RIC1, hits give low values 1.04 | S. cerevisiae deletion strains, locus YLR058C, strain SHM2, hits give low values 0.986 | S. cerevisiae deletion strains, locus YLR102C, strain apc9, hits give low values 1 | S. cerevisiae deletion strains, locus YLR113W, strain HOG1, hits give low values 0.985 | S. cerevisiae deletion strains, locus YLR221C, strain rsa3, hits give low values 1.02 | S. cerevisiae deletion strains, locus YLR258W, strain gsy2, hits give low values 1.04 | S. cerevisiae deletion strains, locus YLR262C, strain YPT6 (second series), hits give low values 1.06 | S. cerevisiae deletion strains, locus YLR262C, strain YPT6, hits give low values 1.07 | S. cerevisiae deletion strains, locus YLR268W, strain sec22, hits give low values 1.01 | S. cerevisiae deletion strains, locus YLR320W, strain mms22, hits give low values 1.05 | S. cerevisiae deletion strains, locus YLR330W, strain CHS5, hits give low values 1.01 | S. cerevisiae deletion strains, locus YLR342W, strain FKS1 (second series), hits give low values 0.902 | S. cerevisiae deletion strains, locus YLR342W, strain FKS1, hits give low values 1.02 | S. cerevisiae deletion strains, locus YLR357W, strain rsc2, hits give low values 1.01 | S. cerevisiae deletion strains, locus YLR370C, strain arc18, hits give low values 1.02 | S. cerevisiae deletion strains, locus YLR371W, strain rom2, hits give low values 1.01 | S. cerevisiae deletion strains, locus YLR384C, strain iki3, hits give low values 1.01 | S. cerevisiae deletion strains, locus YLR418C, strain cdc73, hits give low values 1.02 | S. cerevisiae deletion strains, locus YML016C, strain PPZ1, hits give low values 1 | S. cerevisiae deletion strains, locus YML032C, strain rad52, hits give low values 0.999 | S. cerevisiae deletion strains, locus YML120C, strain ndi1, hits give low values 1.03 | S. cerevisiae deletion strains, locus YML124C, strain tub3, hits give low values 1.01 | S. cerevisiae deletion strains, locus YMR058W, strain fet3, hits give low values 1.01 | S. cerevisiae deletion strains, locus YMR078C, strain ctf18, hits give low values 1.01 | S. cerevisiae deletion strains, locus YMR125W, strain sto1, hits give low values 1.02 | S. cerevisiae deletion strains, locus YMR129W, hits give low values 1.02 | S. cerevisiae deletion strains, locus YMR205C, strain PFK2, hits give low values 1.03 | S. cerevisiae deletion strains, locus YMR223W, strain ubp8, hits give low values 0.993 | S. cerevisiae deletion strains, locus YMR231W, strain pep5, hits give low values 1.02 | S. cerevisiae deletion strains, locus YMR263W, strain SAP30, hits give low values 0.993 | S. cerevisiae deletion strains, locus YMR307W, strain GAS1, hits give low values 0.828 | S. cerevisiae deletion strains, locus YNL067W, strain RPL9B, hits give low values 0.97 | S. cerevisiae deletion strains, locus YNL071W, strain lat1, hits give low values 1.03 | S. cerevisiae deletion strains, locus YNL128W, strain TEP1, hits give low values 1.01 | S. cerevisiae deletion strains, locus YNL153C, strain GIM3, hits give low values 0.999 | S. cerevisiae deletion strains, locus YNL183C, strain NPR1, hits give low values 0.933 | S. cerevisiae deletion strains, locus YNL209W, strain ssb2, hits give low values 1.02 | S. cerevisiae deletion strains, locus YNL233W, strain BNI4, hits give low values 0.939 | S. cerevisiae deletion strains, locus YNL248C, strain rpa49, hits give low values 1.01 | S. cerevisiae deletion strains, locus YNL250W, strain rad50, hits give low values 1.02 | S. cerevisiae deletion strains, locus YNL271C, strain bni1, hits give low values 1.02 | S. cerevisiae deletion strains, locus YNL298W, strain CLA4, hits give low values 1.02 | S. cerevisiae deletion strains, locus YNL307C, strain MCK1, hits give low values 1.01 | S. cerevisiae deletion strains, locus YNL322C, strain KRE1 (second series), hits give low values 1.02 | S. cerevisiae deletion strains, locus YNR049C, strain mso1, hits give low values 1.02 | S. cerevisiae deletion strains, locus YNR052C, strain pop2, hits give low values 0.998 | S. cerevisiae deletion strains, locus YOL006C, strain TOP1, hits give low values 0.973 | S. cerevisiae deletion strains, locus YOL012C, strain htz1 0.964 | S. cerevisiae deletion strains, locus YOL147C, strain pex11, hits give low values 1 | S. cerevisiae deletion strains, locus YOR001W, strain rrp6, hits give low values 1.01 | S. cerevisiae deletion strains, locus YOR061W, strain CKA2, hits give low values 0.995 | S. cerevisiae deletion strains, locus YOR069W, strain VPS5, hits give low values 0.985 | S. cerevisiae deletion strains, locus YOR070C, strain gyp1, hits give low values 1.01 | S. cerevisiae deletion strains, locus YOR080W, strain dia2, hits give low values 1.02 | S. cerevisiae deletion strains, locus YOR083W, strain WHI5, hits give low values 1.03 | S. cerevisiae deletion strains, locus YOR106W, strain vam3, hits give low values 1.02 | S. cerevisiae deletion strains, locus YOR136W, strain idh2, hits give low values 1.02 | S. cerevisiae deletion strains, locus YOR144C, strain elg1, hits give low values 1.01 | S. cerevisiae deletion strains, locus YOR184W, strain ser1, hits give low values 1.02 | S. cerevisiae deletion strains, locus YOR231W, strain MKK1, hits give low values 0.961 | S. cerevisiae deletion strains, locus YOR265W, strain rbl2, hits give low values 1.02 | S. cerevisiae deletion strains, locus YOR270C, strain vph1, hits give low values 1.06 | S. cerevisiae deletion strains, locus YOR290C, strain snf2, hits give low values 0.992 | S. cerevisiae deletion strains, locus YOR316C, strain cot1, hits give low values 1.01 | S. cerevisiae deletion strains, locus YPL051W, strain arl3, hits give low values 1.01 | S. cerevisiae deletion strains, locus YPL055C, strain LGE1, hits give low values 0.967 | S. cerevisiae deletion strains, locus YPL078C, strain atp4, hits give low values 1.03 | S. cerevisiae deletion strains, locus YPL106C, strain sse1, hits give low values 1.02 | S. cerevisiae deletion strains, locus YPL240C, strain hsp82, hits give low values 1.02 | S. cerevisiae deletion strains, locus YPL241C, strain CIN2, hits give low values 0.991 | S. cerevisiae deletion strains, locus YPL256C, strain CLN2, hits give low values 0.935 | S. cerevisiae deletion strains, locus YPR119W, strain clb2, hits give low values 1.01 | S. cerevisiae deletion strains, locus YPR141C, strain kar3, hits give low values 1.01 | S. cerevisiae deletion strains, locus YPR163C, strain tif3, hits give low values 1 | S. cerevisiae deletion strains, locus YPR167C, strain met16, hits give low values 1.02 | S. cerevisiae deletion strains, strain wtn01, hits give low values 1.01 | S. cerevisiae strains, strain wild type, hits give low values 0.957
